We go through 16 compounds from PubChem BioAssay.

One assay addresses Albumin (Bos taurus) (UniProt P02769). Description: bovine serum albumin binders on microarray, profiling panel, artefact control for SMM control protein annotation, biochemical, small-molecule microarray, Alexa647 label, 635/667 nm fluorescence (AID 1118).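 Further: score merges 667 nm emission intensity and signal-to-noise per printed compound spot.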 To be noted: BSA-A647 binding, fluorescence 635 nm, higher = more signal.
A short description of assay [1]: small-molecule microarray binders of probe aXIP, primary screen, biochemical, NeuroSMM set, 635/667 nm fluorescence (AID 1119).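 Further: probe is the protein aXip251-270 applied at 1 µg/mL to compound-printed slides; binding of probe to printed compounds measured as 667 nm fluorescence plus signal to noise.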 The settings on record: higher = more signal, called active from +8 up or from −8 down.
The nature of assay [2]: small-molecule binders of probe aNOTCH3, primary screen, biochemical, small-molecule microarray, 635/667 nm fluorescence (AID 1120).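 Further: probe is a biotin-tagged antibody raised against NOTCH3 rather than NOTCH3 protein; score merges spot fluorescence near 667 nm with spot signal to noise.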 To be noted: higher = more signal.
Assay [3] can be described thus: small-molecule binders of probe aNOTCH2, primary screen, biochemical, small-molecule microarray, 635/667 nm fluorescence (AID 1121).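 Further: score merges feature fluorescence read at 667 nm with its signal to noise.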 To be noted: higher = more signal.
Assay [4] has as its target Carbonic anhydrase 2 (Homo sapiens) (UniProt P00918). Description: CAII small-molecule binders, profiling panel, biochemical, small-molecule microarray, Alexa647-labelled CAII (AID 1122). The settings on record: CAII-A647 binding fluorescence, higher = more signal.
The nature of assay [5]: COS7 lysate on small-molecule microarray, probe aHis, 635 nm (AID 1123).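 Further: z-score combines 667nm fluorescence intensity with signal-to-noise per printed compound spot.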 The settings on record: COS7 cell lysate, fluorescence, higher = more signal.
A short description of assay [6]: compound binding in COS7 lysate, probe aLAP1, primary screen, cell lysate, small-molecule microarray (AID 1124).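 Further: lysate comes from COS7 cells expressing LAP1 and is applied at 0.3 µg/mL; score merges spot fluorescence near 667 nm with signal-to-noise over triplicate slides.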 The settings on record: probe aLAP1, fluorescence, higher = more signal.
For another assay, the system named is Sam68 (KHDRBS1). Description: Sam68 small-molecule binders, primary screen, biochemical, small-molecule microarray, 635 nm fluorescence (AID 1125).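 Further: score merges 667 nm channel intensity with signal to noise over triplicate slides.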 To be noted: small-molecule microarray binding, higher = more signal.
Assay [7] relates to Chordin-like protein 2 (CHRDL2). Put plainly: CHRDL2 small-molecule binders, primary screen, biochemical, small-molecule microarray, 635 nm fluorescence (AID 1126).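 Further: printed compound slides probed with Chrdl2 protein at 4 µg/mL for 1 h at 4 C; score merges 667 nm emission intensity with signal to noise over three replicate slides.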 The settings on record: small-molecule microarray binding, fluorescence 635 nm; higher = more signal.
Assay [8] deals with Concanavalin-A (Canavalia ensiformis) (UniProt P02866). Put plainly: ConA small-molecule binders, primary screen, artefact control for SMM control protein annotation, biochemical, small-molecule microarray, Alexa647 label, 635 nm (AID 1127).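 Further: z combines 667 nm emission intensity with signal-to-noise across three replicate slides.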 To be noted: ConA-A647 binding fluorescence, higher = more signal.

Calls of active or inactive are those of the source.

Chain of Albumin (Bos taurus) (P02769 whole entry, looked up): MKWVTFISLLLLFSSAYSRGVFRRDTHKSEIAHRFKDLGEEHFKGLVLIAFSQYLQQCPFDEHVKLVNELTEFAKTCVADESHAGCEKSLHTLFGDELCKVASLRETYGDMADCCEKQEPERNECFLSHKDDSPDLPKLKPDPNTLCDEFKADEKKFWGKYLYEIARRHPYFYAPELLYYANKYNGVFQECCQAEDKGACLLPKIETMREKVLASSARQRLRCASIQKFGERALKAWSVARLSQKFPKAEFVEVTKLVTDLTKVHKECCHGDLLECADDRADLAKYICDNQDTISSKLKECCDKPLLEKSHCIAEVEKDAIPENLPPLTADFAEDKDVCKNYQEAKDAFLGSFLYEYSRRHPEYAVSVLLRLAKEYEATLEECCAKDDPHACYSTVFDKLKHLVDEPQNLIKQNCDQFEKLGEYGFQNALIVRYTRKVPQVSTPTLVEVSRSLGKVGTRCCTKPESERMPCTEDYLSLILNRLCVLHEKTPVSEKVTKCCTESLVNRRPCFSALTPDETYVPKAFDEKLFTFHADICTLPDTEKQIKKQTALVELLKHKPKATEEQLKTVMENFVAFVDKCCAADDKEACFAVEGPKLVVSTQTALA
Chain of Concanavalin-A (Canavalia ensiformis) (P02866 whole entry, looked up): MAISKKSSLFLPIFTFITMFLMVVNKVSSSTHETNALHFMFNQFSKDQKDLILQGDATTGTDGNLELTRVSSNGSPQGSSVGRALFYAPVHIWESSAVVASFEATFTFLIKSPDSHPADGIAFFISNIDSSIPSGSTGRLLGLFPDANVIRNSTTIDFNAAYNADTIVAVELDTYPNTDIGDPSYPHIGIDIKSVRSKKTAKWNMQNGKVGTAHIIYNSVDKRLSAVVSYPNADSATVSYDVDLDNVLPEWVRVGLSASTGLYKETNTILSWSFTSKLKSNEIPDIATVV

Regarding `COCCOC(=O)N1C(=O)[C@@]2(c3cc(C#CC4(O)CCCCCC4)ccc31)[C@H](C(=O)N1CCc3cc(OC)c(OC)cc3C1)[C@H]1C(=O)O[C@H](c3ccccc3)[C@H](c3ccccc3)N1[C@@H]2c1ccc(O)cc1`, the composite z-score was 0.609 with Albumin (Bos taurus); 0.163 in [2]; 0.0012 in assay [3]; 0.638 in assay [4]; 1.58 in assay [5]; 0.773 in assay [6]. For the same compound, the composite z-score amounted to 1.29 in the assay on Sam68 (KHDRBS1), 0.34 in assay [7] and 1.16 in assay [8]. Moreover, the composite Z-score in assay [1] was 0.413 (inactive).

Regarding `COC(=O)Cn1c(C(=O)N(C)C)cc2c1C[C@H]1CN(C(=O)c3ccccc3)[C@@](Cc3ccc(OC)cc3)(C(=O)OC)[C@@H]21`, the composite z-score in the assay with Albumin (Bos taurus) was 0.938; in assay [2], 0.332; in assay [3], -0.037; in assay [4], 0.845; in [5], 3.28; in [6], -0.0169. The composite z-score in the assay on Sam68 (KHDRBS1) was 1.08; in [7] it was -0.108; in [8], 0.812. In assay [1], the composite Z-score is -0.945 (inactive).

Take `COc1ccc(C#Cc2ccc3c(c2)[C@]2(C(=O)N3)[C@H](C(=O)Nc3nc4ccccc4s3)[C@H]3C(=O)O[C@H](c4ccccc4)[C@H](c4ccccc4)N3[C@@H]2c2ccc(OCCO)cc2)cc1`: the composite z-score with Albumin (Bos taurus) is 0.789; in assay [2], 0.109; in [3], -0.0486; in assay [4] it was 0.622; in [5], 2.46; in [6] it was 0.816. For the same compound, the composite z-score in the assay with Sam68 (KHDRBS1) was 1.31; in assay [7] it was 0.254; in [8], 1.17. The composite Z-score in assay [1] was 0.403 (inactive).

`C=CCC(OC(C)=O)[C@@H]1[C@@H](N(Cc2cc3ccccc3o2)C(=O)Cc2ccc(OC)cc2)c2cc(OCCCO)ccc2N1C(=O)Cc1ccc(OC)cc1` (stereo not given in full): the composite z-score is -0.477 with Albumin (Bos taurus); -0.0711 in [2]; -0.153 in assay [3]; 0.426 in assay [4]; -0.188 in assay [5]; 0.107 in assay [6]. Moreover, the composite z-score in the assay with Sam68 (KHDRBS1) is -0.0765; in [7], 0.208; in assay [8], -0.395. Also, the composite Z-score in assay [1] was -0.188 (inactive).

With `O=C1OCCC=C[C@H]2OC34C=CCN(c5ccc(Cl)cc5)C(=O)[C@H]3N(CCO)C(=O)[C@@H]4C12` (stereo not given in full), the composite z-score with Albumin (Bos taurus) is 0.597; in assay [2], -0.406; in assay [3], -0.189; in [4], 0.859; in assay [5] it was -0.387; in assay [6], -0.419. The composite z-score in the assay on Sam68 (KHDRBS1) is -0.914; in assay [7], -0.291; in assay [8] it was -0.648. For the same compound, the composite Z-score in [1] is 0.359 (inactive).

Take `CN(C)CCCC[C@@H]1NC(=O)[C@@H]2C[C@H](C(=O)NCCCCCCNC(=O)CS)[C@H](c3cccc(OCCO)c3)N2C1=O`: the composite z-score with Albumin (Bos taurus) is -0.361; in assay [2] it was -0.213; in assay [3] it was -0.0649; in [4], 0.48; in assay [5], 0.95; in assay [6] it was 0.312. In addition, the composite z-score turned out to be 0.555 with Sam68 (KHDRBS1), 0.402 in [7] and 0.658 in assay [8]. Besides, the composite Z-score in [1] was 0.303 (inactive).

Take `CCCC[C@H]1OB(O)C[C@H]2C1=C(COC)C[C@H]1C(=O)C=CC(=O)[C@H]12`: the composite z-score was -0.183 with Albumin (Bos taurus); 0.029 in assay [2]; 0.144 in assay [3]; -0.104 in assay [4]; -0.279 in assay [5]; -0.236 in [6]. Also, the composite z-score is 0.684 in the assay with Sam68 (KHDRBS1), 0.676 in assay [7] and 0.486 in [8]. Also, in assay [1], the composite Z-score was 0.727 (inactive).

`CCC(CC)C(O)C1C=CC2C(=O)N(C)C(=O)C2N1N1CCCCC1` (stereo not given): the composite z-score is 0.999 with Albumin (Bos taurus); 0.499 in [2]; 0.0477 in assay [3]; 0.755 in assay [4]; 2.5 in assay [5]; 0.502 in assay [6]. Also, the composite z-score came out at 1.31 in the assay with Sam68 (KHDRBS1), 0.0277 in assay [7] and 1.13 in assay [8]. In addition, the composite Z-score in assay [1] was -0.175 (inactive).

Consider `Cc1ccc(F)cc1S(=O)(=O)N[C@@H]1CCN(Cc2ccc3c(c2)OCO3)C1`, for which the composite z-score with Albumin (Bos taurus) is 0.167; in assay [2], -0.129; in assay [3], -0.147; in [4] it was 0.0085; in [5], -0.702; in [6], 0.0521. The composite z-score with Sam68 (KHDRBS1) was -0.148; in assay [7], 0.0213; in assay [8], -0.319. Also, in assay [1], the composite Z-score was -0.0662 (inactive).

Take `COCCOC(=O)N1C(=O)[C@@]2(c3ccccc31)[C@H](C(=O)N1CCCCCCC1)[C@H]1C(=O)O[C@H](c3ccccc3)[C@H](c3ccccc3)N1[C@@H]2c1ccc(O)cc1`: the composite z-score in the assay with Albumin (Bos taurus) turned out to be 0.816; in assay [2] it was 2; in assay [3] it was 0.95; in assay [4] it was 0.608; in assay [5], 3.97; in assay [6], 2.11. The figures for the composite z-score (with Sam68 (KHDRBS1); in [7]; in assay [8]) were 1.3, 1.41 and 1.03, respectively. In addition, in [1], the composite Z-score is 4.39 (inactive).

Regarding `C=CCC(OC(C)=O)[C@@H]1[C@@H](N(Cc2cc3ccccc3o2)C(=O)c2ccc(-c3ccccc3)cc2)c2cc(OCCCO)ccc2N1C(=O)c1ccc2ccccc2n1` (stereo not given in full), the composite z-score with Albumin (Bos taurus) is 0.593; in assay [2], -0.0362; in [3] it was -0.0901; in assay [4], 0.0088; in assay [5] it was 0.23; in assay [6], 0.269. The figures for the composite z-score (in the assay with Sam68 (KHDRBS1); in assay [7]; in assay [8]) were -0.626, 0.163 and -1.34, respectively. For the same compound, the composite Z-score in assay [1] was 0.176 (inactive).

Regarding `N[C@@H](Cc1ccccc1)Cn1cc(C2(O)CCCCC2)nn1`, the composite z-score in the assay with Albumin (Bos taurus) was -0.052; in assay [2], -0.014; in assay [3] it was -0.14; in assay [4], -0.29; in assay [5], 0.451; in [6] it was 0.0682. Further, the composite z-score in the assay with Sam68 (KHDRBS1) was 0.525; in assay [7], 0.0155; in [8], 0.88. In addition, in assay [1], the composite Z-score is -0.116 (inactive).

In the case of `COCCOC(=O)N1C(=O)[C@@]2(c3cc(C#CC4=CCCCC4)ccc31)[C@H](c1ccc(OCCO)cc1)N1[C@H](c3ccccc3)[C@H](c3ccccc3)OC(=O)[C@H]1[C@@H]2C(=O)N1CCCCCCC1`, the composite z-score in the assay with Albumin (Bos taurus) is 0.263; in assay [2], 0.809; in [3] it was 0.0784; in assay [4], 0.623; in [5], 2.41; in assay [6], 0.903. The composite z-score came to 1.3 in the assay with Sam68 (KHDRBS1), 0.91 in assay [7] and 1.11 in assay [8]. Further, the composite Z-score in [1] is 2 (inactive).

Consider `CN(C)CCCC[C@@H]1NC(=O)[C@H]2C[C@@H](C(=O)NCc3ccc(F)cc3)[C@@H](c3ccc(O)cc3)N2C1=O`, for which the composite z-score with Albumin (Bos taurus) is -0.734; in assay [2], -0.136; in assay [3], -0.0423; in [4] it was 0.757; in assay [5], 2.25; in assay [6] it was 0.0507. Moreover, the composite z-score was determined as 1.16 in the assay on Sam68 (KHDRBS1), 1.13 in [7] and 1.15 in assay [8]. Further, the composite Z-score in assay [1] was 1.79 (inactive).

As to `C=C(COC)C(=O)CC[C@@H](OC(C)=O)c1ccc(OCCO)cc1`, the composite z-score with Albumin (Bos taurus) was -0.561; in assay [2], 0.0426; in assay [3], -0.125; in assay [4] it was 0.648; in assay [5], 0.206; in assay [6], -0.217. Also, the composite z-score was 0.744 in the assay on Sam68 (KHDRBS1), -0.127 in assay [7] and 0.891 in assay [8]. For the same compound, the composite Z-score in assay [1] is 0.392 (inactive).

In the case of `CCOC(=O)C[C@H]1[C@H](OC(=O)c2ccc(C(=O)c3ccccc3)cc2)[C@@H](NC(=O)c2ccc3ccccc3c2)c2cc(OCCCO)ccc2N1C(=O)c1ccc2ccccc2n1`, the composite z-score is 0.544 with Albumin (Bos taurus); 0.134 in [2]; 0.0683 in assay [3]; 0.342 in assay [4]; 0.853 in assay [5]; 0.653 in [6]. The composite z-score in the assay with Sam68 (KHDRBS1) was determined as 1.09; in [7], 0.345; in assay [8] it was 0.707. Moreover, the composite Z-score in [1] is 0.159 (inactive).
